Nuclei count, normalised and p53-positive nuclei, normalised data for 7 compounds are collected here from PubChem BioAssay AID1508601 (ICCB-Longwood Screening Facility, Harvard Medical School, 2020).

A short description of assay [1]: p53 stabilisation in HPV-positive human cells, imaging, p53-positive nuclei imaging, 24 h, 48 h (AID 1508601). The settings on record: 24/48 h.
The target of assay [2] is Cellular tumor antigen p53 (Homo sapiens) (UniProt P04637). The description is as above. The settings on record: 24/48 h, stronger effect = higher value.
[3] abbreviates: measured here: cell number at 24 h, Library stock concentration: 80 uM.
The mark [4] stands for this setting: measured here: cell number at 24 h, Library stock concentration: 400 uM.
Setting [5] is: measured here: cell number at 24 h, Library stock concentration: 2 mM.
Where [6] appears, read: measured here: cell number at 24 h, Library stock concentration: 3.33 mM.
The mark [7] stands for this setting: measured here: cell number at 24 h, Library stock concentration: 10 mM.
Setting [8] is: measured here: cell number at 48 h, Library stock concentration: 80 uM.
[9] abbreviates: measured here: cell number at 48 h, Library stock concentration: 400 uM.
Setting [10] is: measured here: cell number at 48 h, Library stock concentration: 2 mM.
Where [11] appears, read: measured here: cell number at 48 h, Library stock concentration: 3.33 mM.
Setting [12] is: measured here: cell number at 48 h, Library stock concentration: 10 mM.
The mark [13] stands for this setting: Library stock concentration: 80 uM.
Where [14] appears, read: Library stock concentration: 400 uM.
Setting [15] is: Library stock concentration: 2 mM.
Setting [16] is: Library stock concentration: 3.33 mM.
Setting [17] is: Library stock concentration: 10 mM.
[18] abbreviates: measured here: p53 positive nuclei at 24 h, Library stock concentration: 80 uM.
[19] abbreviates: measured here: p53 positive nuclei at 24 h, Library stock concentration: 400 uM.
[20] abbreviates: measured here: p53 positive nuclei at 24 h, Library stock concentration: 2 mM.
Where [21] appears, read: measured here: p53 positive nuclei at 24 h, Library stock concentration: 3.33 mM.
[22] abbreviates: measured here: p53 positive nuclei at 24 h, Library stock concentration: 10 mM.
The mark [23] stands for this setting: measured here: cell number at 24 h, concentration not given here.
The mark [24] stands for this setting: measured here: cell number at 48 h, concentration not given here.
Where [25] appears, read: measured here: p53 positive nuclei at 24 h, concentration not given here.

About 85 (1%) of roughly 5,700 compounds were called active. No stated cut-off is given here; in the data, active means p53-positive nuclei above about 36% (passing the limit was not always enough); inactive means the rest. Only a selection was taken, and actives are over-represented in it overall.

Chain of Cellular tumor antigen p53 (Homo sapiens) (P04637 whole entry, looked up): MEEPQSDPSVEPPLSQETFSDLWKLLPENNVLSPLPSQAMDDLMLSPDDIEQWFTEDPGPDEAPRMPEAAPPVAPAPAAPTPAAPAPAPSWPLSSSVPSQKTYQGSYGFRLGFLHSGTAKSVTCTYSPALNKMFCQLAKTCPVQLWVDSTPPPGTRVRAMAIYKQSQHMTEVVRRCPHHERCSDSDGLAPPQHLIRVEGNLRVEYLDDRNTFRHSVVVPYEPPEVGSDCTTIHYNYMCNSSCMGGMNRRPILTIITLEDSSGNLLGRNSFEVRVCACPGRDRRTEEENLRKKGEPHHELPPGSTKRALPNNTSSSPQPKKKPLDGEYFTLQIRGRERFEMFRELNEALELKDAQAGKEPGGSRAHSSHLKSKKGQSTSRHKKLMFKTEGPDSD

Take `Cn1cc(CNCC2CCN(c3ncc(C(=O)NO)cn3)CC2)c2ccccc21`: the nuclei count, normalised is 71% in assay [1] (setting [3]); 49.1% in assay [1] (setting [4]); 40.5% in assay [1] (setting [5]); 36.3% in assay [1] (setting [6]); 37.2% in assay [1] (setting [7]); 55.2% in assay [1] (setting [8]). The nuclei count, normalised in assay [1] (setting [9]) is 24%; in assay [1] (setting [10]), 20.2%; in assay [1] (setting [11]), 20.7%; in assay [1] (setting [12]), 23.5%. Also, the p53-positive nuclei, normalised in assay [2] (setting [13]) was 20.9% (inactive); in assay [2] (setting [14]), 102% (active); in assay [2] (setting [15]), 92.2% (active); in assay [2] (setting [16]), 111% (active); in assay [2] (setting [17]) it was 108% (active); in assay [2] (setting [18]) it was 43.9%. For the same compound, the p53-positive nuclei, normalised in assay [2] (setting [19]) came to 92.9%; in assay [2] (setting [20]) it was 103%; in assay [2] (setting [21]) it was 96.9%; in assay [2] (setting [22]) it was 120%.
For `CCCCC/C=C\C/C=C\CCCC/C=C\CCCC(=O)O`, the nuclei count, normalised in assay [1] (setting [23]) is 97.6%; in assay [1] (setting [24]), 96%. Besides, the p53-positive nuclei, normalised in assay [2] (concentration not given here) was -0.0366% (inactive); in assay [2] (setting [25]) it was 0.0071%.
`Cc1ccc(B(O)O)cc1`: the nuclei count, normalised came to 105% in assay [1] (measured here: cell number at 24 h, Library stock concentration: 46 uM); 101% in assay [1] (measured here: cell number at 24 h, Library stock concentration: 278 uM); 110% in assay [1] (measured here: cell number at 24 h, Library stock concentration: 1.67 mM); 110% in assay [1] (setting [7]); 109% in assay [1] (measured here: cell number at 48 h, Library stock concentration: 46 uM); 102% in assay [1] (measured here: cell number at 48 h, Library stock concentration: 278 uM). Moreover, the nuclei count, normalised in assay [1] (measured here: cell number at 48 h, Library stock concentration: 1.67 mM) came out at 112%; in assay [1] (setting [12]) it was 112%. The p53-positive nuclei, normalised in assay [2] (Library stock concentration: 46 uM) was -0.0277% (inactive); in assay [2] (Library stock concentration: 278 uM), -0.207% (inactive); in assay [2] (Library stock concentration: 1.67 mM) it was -0.181% (inactive); in assay [2] (setting [17]), -0.0402% (inactive); in assay [2] (measured here: p53 positive nuclei at 24 h, Library stock concentration: 46 uM), -0.0986%; in assay [2] (measured here: p53 positive nuclei at 24 h, Library stock concentration: 278 uM), -0.148%. For the same compound, the p53-positive nuclei, normalised in assay [2] (measured here: p53 positive nuclei at 24 h, Library stock concentration: 1.67 mM) was -0.218%; in assay [2] (setting [22]) it was -0.0984%.
As to `COc1ccc(CNc2nc(N3CCCC3CO)ncc2C(=O)NCc2ncccn2)cc1Cl` (stereo not drawn), the nuclei count, normalised in assay [1] (setting [6]) turned out to be 112%; in assay [1] (setting [11]) it was 104%. In addition, the p53-positive nuclei, normalised was -0.102% (inactive) in assay [2] (setting [16]) and -0.198% in assay [2] (setting [21]).
As to `CCc1cnn2c(NCc3ccc[n+]([O-])c3)cc(N3CCCCC3CCO)nc12` (stereo not drawn), the nuclei count, normalised is 30.2% in assay [1] (setting [3]); 27.8% in assay [1] (setting [4]); 24.5% in assay [1] (setting [5]); 27.3% in assay [1] (setting [6]); 30.5% in assay [1] (setting [7]); 20.4% in assay [1] (setting [8]). Also, the nuclei count, normalised in assay [1] (setting [9]) was determined as 19.3%; in assay [1] (setting [10]), 16.3%; in assay [1] (setting [11]) it was 18.9%; in assay [1] (setting [12]) it was 20.6%. The p53-positive nuclei, normalised in assay [2] (setting [13]) was 51.1% (active); in assay [2] (setting [14]), 35% (inactive); in assay [2] (setting [15]), 42% (inactive); in assay [2] (setting [16]), 36.1% (inactive); in assay [2] (setting [17]) it was 26.7% (inactive); in assay [2] (setting [18]) it was 9.51%. The p53-positive nuclei, normalised in assay [2] (setting [19]) is 6.74%; in assay [2] (setting [20]), 7.45%; in assay [2] (setting [21]) it was 8.9%; in assay [2] (setting [22]) it was 2.01%.
Regarding `COc1cccc2c(C)cc(N3CCC[C@H]3CO)nc12`, the nuclei count, normalised in assay [1] (setting [23]) came out at 96.3%; in assay [1] (setting [24]), 98.1%. The values for the p53-positive nuclei, normalised in assay [2] (concentration not given here) and in assay [2] (setting [25]) were -0.0398% (inactive) and 0.0977%, respectively.
On to `CCCCCCCCCCCCCC=CC(O)C(CO)N(C)C` (stereo not drawn), for which the nuclei count, normalised in assay [1] (measured here: cell number at 24 h, Library stock concentration: 500 nM) came out at 120%; in assay [1] (measured here: cell number at 24 h, Library stock concentration: 1.5 uM), 110%; in assay [1] (measured here: cell number at 24 h, Library stock concentration: 4.6 uM), 117%; in assay [1] (measured here: cell number at 24 h, Library stock concentration: 13.7 uM), 108%; in assay [1] (measured here: cell number at 24 h, Library stock concentration: 41 uM) it was 110%; in assay [1] (measured here: cell number at 24 h, Library stock concentration: 123 uM), 122%. Further, the nuclei count, normalised stood at 122% in assay [1] (measured here: cell number at 24 h, Library stock concentration: 370 uM); 118% in assay [1] (measured here: cell number at 24 h, Library stock concentration: 1.111 mM); 102% in assay [1] (measured here: cell number at 24 h, Library stock concentration: 3.333 mM); 35.8% in assay [1] (setting [7]); 115% in assay [1] (measured here: cell number at 48 h, Library stock concentration: 500 nM); 109% in assay [1] (measured here: cell number at 48 h, Library stock concentration: 1.5 uM). Further, the nuclei count, normalised in assay [1] (measured here: cell number at 48 h, Library stock concentration: 4.6 uM) was 107%; in assay [1] (measured here: cell number at 48 h, Library stock concentration: 13.7 uM), 107%; in assay [1] (measured here: cell number at 48 h, Library stock concentration: 41 uM) it was 110%; in assay [1] (measured here: cell number at 48 h, Library stock concentration: 123 uM), 114%; in assay [1] (measured here: cell number at 48 h, Library stock concentration: 370 uM) it was 116%; in assay [1] (measured here: cell number at 48 h, Library stock concentration: 1.111 mM) it was 112%. Further, the nuclei count, normalised in assay [1] (measured here: cell number at 48 h, Library stock concentration: 3.333 mM) came to 109%; in assay [1] (setting [12]), 22.2%. Further, the p53-positive nuclei, normalised is -0.17% (inactive) in assay [2] (Library stock concentration: 500 nM); -0.126% (inactive) in assay [2] (Library stock concentration: 1.5 uM); -0.0366% (inactive) in assay [2] (Library stock concentration: 4.6 uM); -0.121% (inactive) in assay [2] (Library stock concentration: 13.7 uM); -0.00454% (inactive) in assay [2] (Library stock concentration: 41 uM); -0.0524% (inactive) in assay [2] (Library stock concentration: 123 uM). Also, the p53-positive nuclei, normalised in assay [2] (Library stock concentration: 370 uM) was 0.0673% (inactive); in assay [2] (Library stock concentration: 1.111 mM) it was -0.00344% (inactive); in assay [2] (Library stock concentration: 3.333 mM), -0.0281% (inactive); in assay [2] (setting [17]), 3.77% (inactive); in assay [2] (measured here: p53 positive nuclei at 24 h, Library stock concentration: 500 nM), -0.148%; in assay [2] (measured here: p53 positive nuclei at 24 h, Library stock concentration: 1.5 uM) it was -0.148%. In addition, the p53-positive nuclei, normalised in assay [2] (measured here: p53 positive nuclei at 24 h, Library stock concentration: 4.6 uM) is -0.148%; in assay [2] (measured here: p53 positive nuclei at 24 h, Library stock concentration: 13.7 uM), -0.019%; in assay [2] (measured here: p53 positive nuclei at 24 h, Library stock concentration: 41 uM) it was -0.0213%; in assay [2] (measured here: p53 positive nuclei at 24 h, Library stock concentration: 123 uM), -0.148%; in assay [2] (measured here: p53 positive nuclei at 24 h, Library stock concentration: 370 uM) it was -0.0899%; in assay [2] (measured here: p53 positive nuclei at 24 h, Library stock concentration: 1.111 mM), -0.0918%. The p53-positive nuclei, normalised was -0.0113% in assay [2] (measured here: p53 positive nuclei at 24 h, Library stock concentration: 3.333 mM) and 3.53% in assay [2] (setting [22]).
